Measured values reported in PubChem BioAssay AID488846 (National Center for Advancing Translational Sciences (NCATS), 2010).
Active and inactive are the calls of the source. The call rests on the fitted dose curve; in most records, active means well fitted curve in the direction sought with a large enough effect; inactive means no such curve, though single readings can be large or run the other way.

Target: Alpha-galactosidase A (Homo sapiens) (UniProt P06280)
Assay: qHTS Assay for Inhibitors and Activators of N370S glucocerebrosidase as a Potential Chaperone Treatment of Gaucher Disease: Alpha-Galactosidase Counterscreen for Probe SAR
Details: purified human alpha-galactosidase, 4-MU-alpha-Gal fluorescence
Text: NIH Chemical Genomics Center [NCGC] NIH Molecular Libraries Probe Production Centers Network [MLPCN] MLPCN Grant: MH086442-01 Assay Submitter (PI): Wei Zheng Glucocerebrosidase (GC) catalyzes the hydrolysis of beta-glucocerebroside to glucose and ceramide in lysosomes. Mutations in the glucocerebrosidase gene result in Gaucher disease, an autosomal recessive lysosomal storage disorder. Many of the mutations encountered in patients with Gaucher disease are missense alterations that may cause misfolding, decreased stability and/or mistrafficking of this lysosomal protein. […] These inhibitors include iminosugar analogs and three non-iminosugar inhibitors identified from a previous HTS of 62,000 compounds with the wild type recombinant enzyme. However, the enhancement of enzyme activity by the chaperone action of an enzyme inhibitor must be balanced against the direct inhibition of the enzyme. An enzyme activator could also function as a chaperone by binding to the enzyme and helping to correct its misfolding and mistrafficking. While activators for GC have not yet been identified, they may have better therapeutic potential than inhibitors. Therefore the discovery and development of chemical activators may provide a new strategy for the chaperone therapy. To characterize compound selectivity, selected hits from the primary screen were screened against purified alpha-galactosidase, a related sugar hydrolase. Alpha-galactosidase is a homodimeric glycoprotein that hydrolyzes the terminal alpha-galactosyl moieties from glycolipids and glycoproteins.
NCGC Assay Protocol Summary: This is a fluorogenic enzyme assay with 4-Methylumbelliferyl alpha-D-galactopyranoside as the substrate and human […] as the enzyme preparation. Upon the hydrolysis of this fluorogenic substrate, the resulting product, […]. 4-Methyllumbelliferone, can be excited at 365 nm and emits at 440 nm. This fluorescence which can be detected by a standard fluorescence plate reader. Data were normalized to the controls for basal activity (without enzyme) and 100% activity (with enzyme). In the AC50 values were determined from concentration-response data modeled with the standard Hill equation. Assay buffer: 50 mM citric acid (titrated with potassium phosphate to pH 4.5), 0.005% Tween-20, pH 4.5. (pH 4.5 is an optimal condition for this enzyme assay) 1536-well assay protocol for the human alpha-galactosidase: (1) Add 2 ul/well of enzyme (12 nM final) (2) Add 23 nL compounds in DMSO solution. The final titration was 0.7 nM to 77 uM. (3) Add 1 ul of substrate ([…]) (4) Incubate at room temperature for 20 min. (5) Add 2 ul stop solution (1M NaOH and 1M Glycine mixture, pH 10) (6) Detect the assay plate in a ViewLux plate reader (PerkinElmer) with Ex=365 nm and Em=440nm.

Sequence of Alpha-galactosidase A (Homo sapiens) (P06280 whole entry, looked up): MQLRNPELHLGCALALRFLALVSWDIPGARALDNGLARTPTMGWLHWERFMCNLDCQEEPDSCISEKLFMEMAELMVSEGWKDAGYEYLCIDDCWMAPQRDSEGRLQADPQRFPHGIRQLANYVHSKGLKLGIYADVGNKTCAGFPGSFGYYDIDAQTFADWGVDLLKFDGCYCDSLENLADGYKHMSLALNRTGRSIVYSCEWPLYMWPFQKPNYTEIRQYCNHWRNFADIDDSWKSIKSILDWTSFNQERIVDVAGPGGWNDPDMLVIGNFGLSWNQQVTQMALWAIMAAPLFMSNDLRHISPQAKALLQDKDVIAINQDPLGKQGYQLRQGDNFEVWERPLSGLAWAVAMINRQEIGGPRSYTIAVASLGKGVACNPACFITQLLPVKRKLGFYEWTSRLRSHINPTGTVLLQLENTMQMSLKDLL

**Q.** `O=C(Nc1ccccc1Sc1ccccc1)c1cnn2c1NC(=C1CC1)C=C2C(F)F` was tested. Which max response did it give?
**A.** -8.53% (inactive)

**Q.** With `O=C(Nc1ccccc1Sc1ccccc1)c1cnn2c1NC(=C1CC1)C=C2C(F)(F)F` as the molecule, how does the max response read?
**A.** -8.17% (inactive)

**Q.** `O=C(NC1CCCCC1)c1cnn2c1NC(=C1CC1)C=C2C(F)F` was tested. Which max response did it give?
**A.** -4.62% (inactive)

**Q.** With `C=C1C=C(C(F)F)n2ncc(C(=O)Nc3ccc(C(C)CC)cc3)c2N1` (stereo unspecified) as the molecule, how does the max response read?
**A.** -7.63% (inactive)

**Q.** How did the max response turn out when `O=C(Nc1ccc2c(c1)CCC2)c1cnn2c1NC(=C1CC1)C=C2C(F)F` was run?
**A.** -2.77% (inactive)

**Q.** Which max response does the source give for `C#Cc1ccc(NC(=O)c2cnn3c(C)cc(C)nc23)cc1` here?
**A.** -7.39% (inactive)
